From PubChem BioAssay (EPA / NIEHS)
Inconclusive results are not listed. The source made the active and inactive calls. How the source made its calls: active means hit-call score of the fitted dose curve at least 0.9, where 1 is the maximum; inconclusive means response in the unintended direction; inactive means score below 0.9.

Tests used:
[1] = ATG_XTT_Cytotoxicity: Cytotoxicity Assessment in the Attagene TRANS-FACTORIAL HepG2 Assay (AID 2283584);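 on AC50: cells exposed to compound for 24 h before reading; active means loss of viability signal versus DMSO baseline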
Method in brief: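 HepG2 human liver cells, transiently transfected with multiple GAL4-UAS reporter units, were dosed and read at 24 h by XTT as cell number. Loss of signal was fitted relative to DMSO negative control baseline.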

[2] = TOX21_p53_BLA_p2_viability: Viability Assessment in the Tox21 HCT-116 p53 Agonism Beta-lactamase Assay, Phase 2 (AID 2283591);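 further: compound exposure lasted 16 h at 37 °C; actives lower the ATP signal meaning cytotoxicity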
Method in brief: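 HCT-116 p53-bla cells (4000/well) rested 5 h at 37C, then received compounds in DMSO (217-fold dilution) for 16 h at 37C, 5% CO2. After the CCF4 read, CellTiter-Glo was added; ATP luminescence was read after 30 min at room temperature.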

[3] = target: Cellular tumor antigen p53 (Homo sapiens) (UniProt P04637); test: TOX21_p53_BLA_p2_ratio: Tox21 HCT-116 p53 Agonism Beta-lactamase Assay, Ratio, Phase 2 (AID 2283592)
Method in brief: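 Ratio endpoint: beta-lactamase cleavage of CCF4-AM, blue (460 nm) over green (530 nm). HCT116 reporter line; 16 h treatment, 37C; substrate 2 h RT.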

[4] = TOX21_p53_BLA_p3_viability: Viability Assessment in the Tox21 HCT-116 p53 Agonism Beta-lactamase Assay, Phase 3 (AID 2283593);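 further: cells exposed to compound for 16 h before reading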
Method in brief: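 HCT-116 cells (4000/well) rested 5 h at 37C, then got DMSO compounds by pin tool (217-fold dilution) for 16 h at 37C, 5% CO2. After the bla read, CellTiter-Glo was added and luminescence read at 30 min, room temperature.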

[5] = target: Cellular tumor antigen p53 (Homo sapiens) (UniProt P04637); test: TOX21_p53_BLA_p3_ratio: Tox21 HCT-116 p53 Agonism Beta-lactamase Assay, Ratio, Phase 3 (AID 2283596)
Method in brief: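 Cells were seeded at 4000/well, rested 5 h at 37C, then dosed with DMSO compound solutions (217-fold dilution) for 16 h. CCF4-AM substrate was loaded for 2 h at room temperature, and the 460/530 nm emission ratio was fitted for gain of signal versus DMSO.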

[6] = TOX21_p53_BLA_p4_viability: Viability Assessment in the Tox21 HCT-116 p53 Agonism Beta-lactamase Assay, Phase 4 (AID 2283597);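 further: hits lower the luminescence signal meaning cytotoxicity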
Method in brief: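 Cytotoxicity was inferred from loss of CellTiter-Glo luminescence. HCT116 cells had been dosed with compounds after 5 h plating, incubated 16 h at 37C and 5% CO2, and exposed to the CCF4-AM substrate for 2 h.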

[7] = target: Cellular tumor antigen p53 (Homo sapiens) (UniProt P04637); test: TOX21_p53_BLA_p5_ratio: Tox21 HCT-116 p53 Agonism Beta-lactamase Assay, Ratio, Phase 5 (AID 2283599)
Method in brief: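 HCT-116 cells carrying a p53-inducible beta-lactamase reporter were seeded at 4000 cells/well and dosed after 5 h with compound in DMSO (217-fold dilution). After 16 h at 37C, CCF4-AM substrate was added for 2 h, and the 460/530 nm emission ratio was scored as gain-of-signal versus DMSO.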

[8] = TOX21_p53_BLA_p5_viability: Viability Assessment in the Tox21 HCT-116 p53 Agonism Beta-lactamase Assay, Phase 5 (AID 2283600)
Method in brief: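 Luciferase-coupled ATP quantitation of cells treated for 16 h (37C, 5% CO2) with test chemicals delivered in DMSO via a 217-fold dilution; 4000 cells/well; reagent incubated 30 min at room temperature before luminescence reading.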

[9] = target: Cellular tumor antigen p53 (Homo sapiens) (UniProt P04637); test: TOX21_p53_BLA_p4_ratio: Tox21 HCT-116 p53 Agonism Beta-lactamase Assay, Ratio, Phase 4 (AID 2283601)
Method in brief: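 HCT116 cells carrying an inducible beta-lactamase reporter were plated at 4000 cells/well, rested 5 h, then exposed to compounds in DMSO (217-fold dilution) for 16 h at 37C. CCF4-AM substrate was loaded 2 h at room temperature; 460/530 nm emission ratio scored gain-of-signal versus DMSO.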

Cellular tumor antigen p53 (Homo sapiens), sequence (P04637 whole entry, looked up): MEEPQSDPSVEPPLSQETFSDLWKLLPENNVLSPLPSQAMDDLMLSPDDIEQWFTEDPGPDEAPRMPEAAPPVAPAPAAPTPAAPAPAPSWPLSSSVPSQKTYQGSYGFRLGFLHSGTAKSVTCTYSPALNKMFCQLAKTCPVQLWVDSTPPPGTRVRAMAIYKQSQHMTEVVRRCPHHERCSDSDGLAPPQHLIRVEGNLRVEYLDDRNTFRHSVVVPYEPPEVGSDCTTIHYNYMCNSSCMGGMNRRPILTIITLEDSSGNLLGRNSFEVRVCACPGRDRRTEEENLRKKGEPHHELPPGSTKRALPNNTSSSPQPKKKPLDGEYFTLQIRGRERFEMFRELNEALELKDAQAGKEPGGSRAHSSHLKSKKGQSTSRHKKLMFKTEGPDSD

Row | SMILES | outcome [1] | outcome [2] | outcome [3] | outcome [4] | outcome [5] | outcome [6] | outcome [7] | outcome [8] | outcome [9] | AC50 [1] | AC50 [2] | AC50 [3] | AC50 [6] | AC50 [7] | AC50 [8] | AC50 [9]
1 | Clc1nc(C(Cl)(Cl)Cl)c(Cl)c(Cl)c1Cl | inactive | inactive | inactive | inactive | inactive | inactive | inactive | inactive | inactive |  |  |  |  |  |  | 
2 | NC(N)=NC(=O)c1nc(Cl)c(N)nc1N | inactive | inactive | inactive | inactive | inactive | inactive | inactive | inactive | inactive |  |  |  |  |  |  | 
3 | COC(=O)OC | inactive | inactive | inactive | inactive | inactive | inactive | inactive | inactive | inactive |  |  |  |  |  |  | 
4 | CCCCCCCCCCCCCOS(=O)(=O)O |  |  |  | inactive | inactive |  |  |  |  | 148 µM (active) | 82.4 µM (active) | 85.6 µM (active) | 70.8 µM (active) | 85.4 µM (active) | 66.6 µM (active) | 83.6 µM (active)
5 | CC(C)c1cccc(O)c1 | inactive | inactive | inactive | inactive | inactive | inactive | inactive | inactive | inactive |  |  |  |  |  |  | 
6 | C[C@]12CC[C@H]3[C@@H](CCC4=CC(=O)CC[C@@]43C)[C@@H]1CC[C@@H]2C(=O)CO | inactive | inactive | inactive | inactive | inactive | inactive | inactive | inactive | inactive |  |  |  |  |  |  | 
7 | CNC[C@H](O)c1cccc(O)c1 | inactive | inactive | inactive | inactive | inactive |  | inactive | inactive | inactive |  |  |  |  |  |  | 
8 | O=C(O)c1cccc(C(F)(F)F)c1 | inactive | inactive | inactive | inactive |  | inactive | inactive | inactive | inactive |  |  |  |  |  |  | 
9 | CCCCCCCCCCC(CO)CCCCCCCC (configuration not stated) | inactive | inactive | inactive | inactive |  | inactive |  | inactive | inactive |  |  |  |  |  |  | 
